{"source": "PubChem BioAssay (NCATS)", "note": "Values without a mark were called inactive. How the calls were made is not given here. Potency means the concentration at half of the fitted maximal effect."}
{"tested_on": "HIV-1 nucleocapsid protein NCp7 (binding to TG oligonucleotide)", "test": "HIV Nucleocapsid (AID 346);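 further: potency is for inhibitors that block NC binding and lower polarization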", "conditions": "HIV-1 NC / fluorescein-TGTGTGTG probe, fluorescence polarization", "in_short": "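10 nM TG4xF probe with 100 nM nucleocapsid protein in high-salt Hepes pH 7.5 (250mM NaCl) containing 1uM ZnCl2 and reducing agents. Compound inhibition of binding was read as fluorescein polarization after 1 hr at room temperature.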", "units": {"Potency": "µM"}}
{"compound": "CN(C)c1nc(-c2cccc(C#N)c2)nc2ccccc12", "Potency": "> 20"}
{"compound": "CS(=O)(=O)N1CCC2(CCN(c3ccccn3)CC2)CC1", "Potency": "> 20"}
{"compound": "COc1ccc(-n2c(=O)cnc3cnc(Nc4ccccc4)nc32)cc1", "Potency": "> 4"}
{"compound": "N#Cc1cccc(NC(=O)N2CC[C@@]3(CCCN(C(=O)c4cccc(F)c4)C3)C2)c1", "Potency": "> 20"}
{"compound": "Cc1cnc(CNc2ncncc2-c2ccc(N(C)C)cc2)cn1", "Potency": "> 20"}
{"compound": "O=C(c1ccncc1)N1CCC2(CCN(Cc3ccncc3)CC2)CC1", "Potency": "> 20"}
{"compound": "N#CCCn1c(=O)c(-c2cccs2)nc2cnc(N3CCNCC3)nc21", "Potency": 16.4}
{"compound": "Cc1nc2cncnc2n(Cc2ccccc2Cl)c1=O", "Potency": "> 20"}
{"compound": "COCCNc1nc(-c2ccccc2C)nc2ccccc12", "Potency": "> 20"}
{"compound": "CN(C)c1ccc(-c2nc(NCCN3CCOCC3)c3ccccc3n2)cc1", "Potency": "> 20"}
{"compound": "COc1ccc(NC(=O)N2CC3(CCN(S(=O)(=O)c4ccccc4)CC3)C2)cc1", "Potency": "> 20"}
{"compound": "O=C(Oc1ccccc1)N1CCC2(CC1)CN(c1ccncc1)C2", "Potency": "> 20"}
{"compound": "O=C(c1cnccn1)N1CCC2(CCCN(Cc3ccccc3)C2)CC1", "Potency": "> 20"}
{"compound": "O=c1c(-c2cccc(F)c2)nc2cncnc2n1Cc1ccccc1Cl", "Potency": "> 20"}
{"compound": "CN1CCN(c2ccnc(-c3ccc(N(C)C)cc3)n2)CC1", "Potency": "> 20"}
{"compound": "COc1cccc(-c2nccc(NCCc3c[nH]c4ccc(OC)cc34)n2)c1", "Potency": "> 20"}
{"compound": "COc1cccc(Nc2ncc3nc(C)c(=O)n(C)c3n2)c1", "Potency": "> 20"}
{"compound": "Cn1c(=O)c(CCc2ccccc2)nc2cncnc21", "Potency": "> 20"}
{"compound": "COc1ccccc1CNc1ccnc(-c2ccccc2Cl)n1", "Potency": "> 20"}
{"compound": "CN(C)c1ncc2nc(-c3cc(F)cc(F)c3)c(=O)n(-c3ccccc3)c2n1", "Potency": "> 4"}
{"compound": "CC(=O)NCCNc1cc(-c2ccccc2C)ncn1", "Potency": "> 20"}
{"compound": "O=c1c(-c2ccccc2)nc2cnc(N3CCNCC3)nc2n1Cc1ccc(F)cc1", "Potency": "> 20"}
{"compound": "COc1ccccc1CCn1c(=O)c(-c2cn(C)c3ccccc23)nc2cncnc21", "Potency": "> 4"}
{"compound": "COc1ccc2[nH]cc(CCNc3cc(-c4ccccc4CN(C)C)ncn3)c2c1", "Potency": "> 20"}
